# Assay outcomes from PubChem.
# PglD DTNB – blocks C. jejuni PglD acetyltransferase activity; purified PglD enzyme, DTNB colorimetric CoA detection; inhibition, % at 12.5 µM; 360,000 compounds, 0.098% hits; in the data active = inhibition above about 16%, passing the limit was not always enough
# CASP6 VEID inh – caspase-6 (human) enzyme inhibition. P55212. inhibition, % at 12.5 µM. 350,000 compounds, 0.53% hits. purified caspase-6, Z-VEID-R110 cleavage fluorescence. AID 686996;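 active = mean inhibition across replicates at least about 35%, with every replicate also reaching that limit, limit read from the data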;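 note: 0% = median of neutral control wells and 100% = no fluorescence left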
# Target sequence (P55212 24-179 limits assumed): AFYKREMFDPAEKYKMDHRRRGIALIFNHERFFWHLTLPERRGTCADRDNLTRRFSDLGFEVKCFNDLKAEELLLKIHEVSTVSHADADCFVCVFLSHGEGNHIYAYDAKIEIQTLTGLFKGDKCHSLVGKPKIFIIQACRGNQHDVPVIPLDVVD
# Target sequence (P55212 194-293 limits assumed): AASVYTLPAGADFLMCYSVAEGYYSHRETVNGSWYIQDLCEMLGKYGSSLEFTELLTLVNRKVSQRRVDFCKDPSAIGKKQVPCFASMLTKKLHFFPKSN
# Env fusion inh – inhibitors of HIV Env-mediated cell fusion. inhibition, % at 12.3 µM. 360,000 compounds, 1.1% hits. AID 651610. HeLa-JRFL Env/CEM21 cell fusion, luciferase;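 active = mean replicate inhibition score of at least 50 and every replicate individually at or above 50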;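 note: 0% = plate neutral controls and 100% = maraviroc near 300 nM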
# CFTR F508del cor – CFTR F508del correction in bronchial cells. CFBE cells, YFP halide quenching; stimulated with forskolin plus potentiator P3; % fluorescence drop versus neutral controls. activity (quench increase), % at 7.58 µM. 350,000 compounds, 0.36% hits. AID 720511;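 active = mean added fluorescence quench of at least 8% versus neutral control, with both replicates also reaching 8%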;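 note: cells transiently co-express mutant CFTR-F508del with the halide-sensitive YFP; corrector assay measuring rescue of mutant channel to the surface after 24 h compound exposure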
# NSD2 inh – blocks human histone methyltransferase NSD2 | O96028 | NSD2 peptide methylation, AlphaScreen, 120 min | inhibition, % at 12.5 µM | 310,000 compounds, 0.54% hits | AID 743445; in the data active = inhibition above about 50%
# ALR H2O2 inh – blocks human ALR sulfhydryl oxidase activity | P55789 | purified ALR, DTT oxidation, H2O2 HRP-luminol luminescence | inhibition, % (test concentration not listed) | 290,000 compounds, 3.8% hits | AID 485317;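 active = mean replicate inhibition above about 79%, with every replicate also reaching it, limit read from the data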
# AlphaScreen art – counter-screen for NSD2 inhibitors: AlphaScreen artifacts | AC35, µM (doses to about 10 µM), without a hit: at the top dose activity change, negative = signal loss | AID 1053174 | 1,500 compounds, 9.4% hits | shares compounds with NSD2 inh | AlphaScreen artifact counterscreen, preloaded methylated H4 peptide; call rule not given here
# * = called active by the depositor; . = no result shown; [ ] = dose if it differs, or a comment. Rows were chosen to be rich in hits. Some 4.1% of all compounds tested hit in one or more screens of this group.
SMILES,PglD DTNB,CASP6 VEID inh,Env fusion inh,CFTR F508del cor,NSD2 inh,ALR H2O2 inh,AlphaScreen art
C[C@@H]1CN([C@H](C)CO)C(=O)c2cc(C3=CCCC3)cnc2O[C@@H]1CN(C)Cc1ccc(C(=O)O)cc1,-1,-3,-12[16.7 µM],1,.,.,.
Oc1ccc(-c2cn3c(n2)SCC3)cc1O,-9,.,-32,.,105*,99*,8.1µM*
O=C(C[C@H]1C[C@H]2c3cc(NS(=O)(=O)c4ccc(F)cc4)ccc3O[C@H]2[C@@H](CO)O1)NCc1ccc(Oc2ccccc2)cc1,-2,2,43[16.7 µM],-9,.,.,.
CC(C)(C)c1cc[n+](C2=C([O-])c3ccccc3C(=O)/C2=N\S(=O)(=O)c2ccccc2)cc1,5,7,-13,-3,63*,-26,-3%
COc1ccc(CCNC(=O)c2[nH]c(C)c(C(C)=O)c2C)cc1OC,4,.,-2,.,-2,-3,.
C[C@@H]1CN([C@H](C)CO)C(=O)c2cc(NC(=O)Cc3ccccc3)ccc2O[C@@H](C)CCCCO[C@H]1CN(C)C(=O)Nc1cccc2ccccc12,1,1,22[16.7 µM],-1,.,.,.
O=C1C(Cl)=C(NCCc2ccccc2)C(=O)c2ccccc21,0,44*,6,-8,81*,.,-18%
CCN(CC)CCn1c(=S)[nH]c2cc3c(cc2c1=O)OCO3,5,.,-122,.,6,69,.
COc1ccc2c3c(n(C)c2c1)[C@@H](CO)N(C(=O)c1cccnc1)CC31CCN(S(C)(=O)=O)CC1,.,.,.,-1,.,.,.
C[C@@H]1CN([C@@H](C)CO)C(=O)c2cccc(NS(=O)(=O)c3cn(C)cn3)c2O[C@@H]1CN(C)S(=O)(=O)c1ccc(Cl)cc1,2,-1,16[16.7 µM],-1,.,.,.
Cc1ccc(-n2c(C)c(C)c3c(N)ncnc32)cc1,.,0,7,3,67*,-7,-7%
COCCNC(=O)CN(C(=O)CCC(=O)Nc1nccs1)c1ccc2c(c1)OCO2,-1,-2,12,-2,67*,-7,-3%
COc1ccccc1/C=N/Nc1cc(C)nc(N2CCOCC2)n1,-3,1,2,-1,57*,1,0%
C/C(CC(=O)NCCCN1CCOCC1)=N\NC(=O)COc1ccc(C)cc1,.,-21,2,-3,-1,2,.
CC(=O)N1C2CCCCC2S[C@H]2CCCCC21 (stereo partly specified),.,.,-121,.,57*,-15,2%
Clc1cccc(N2CCN(CCCN3CCN(c4ccccc4)CC3)CC2)c1,5,-2,0,0,53*,.,-17%
CC(=O)Nc1ccc(C(=O)OCC(=O)/C(C#N)=C(\C)N)cc1,.,2,-42,-2,74*,-8,-4%
CCOc1ccc(C(=O)N[C@H](C(=O)Nc2cccc(S(=O)(=O)N3CCOCC3)c2)C(C)C)cc1,3,0,-17,4,0,.,.
COCC#Cc1cnc2c(c1)C(=O)N([C@H](C)CO)C[C@H](C)[C@H](CN(C)C(=O)c1cccc(F)c1)O2,-1,2,1[16.7 µM],0,.,.,.
O=C(C1CCCC1)N1CC(=O)N2[C@H](CO)[C@@H](c3ccc(C#Cc4cccc(F)c4)cc3)[C@@H]2C1,.,.,.,7,.,.,.
NC(=O)c1ccc(-n2nnnc2SCC(=O)c2ccc(O)c(O)c2)cc1,.,17,-3,0,89*,96*,-5%
C[C@H]1CCCCO[C@H](CN(C)Cc2ccc(C(F)(F)F)cc2)[C@@H](C)CN([C@@H](C)CO)C(=O)c2cc(NC(=O)c3ccncc3)ccc2O1,0,-3,-19[16.7 µM],4,.,.,.
O=C(COC(=O)c1cc([N+](=O)[O-])ccc1N1CCOCC1)c1ccccc1Cl,-2,6,20,4,-4,-2,.
CC(=O)N1CCn2c3c(c(=O)c4cc(C)ccc42)CCC31 (stereo unspecified),15,.,-11,.,97*,-4,-1%
CCCC(=O)Nc1ccc2c(c1)C(=O)N(C)[C@H]1CC[C@@H](CC(=O)NCCOC)O[C@@H]1CO2,9,.,-5[16.7 µM],0,.,.,.
C[C@@H]1CN([C@@H](C)CO)S(=O)(=O)c2ccc(C#CC3CC3)cc2O[C@H]1CN(C)C(=O)C1CCCCC1,.,.,36[16.7 µM],-1,.,.,.
CC(C)NC(=O)CSc1nccc(-c2cccs2)n1,.,1,-6,0,-4,-6,.
Cn1c(N)c(C#N)c2c(c1=S)CSC(C)(C)C2,-6,.,-45,.,51*,0,-2%
COc1cccc(CNC(=O)C[C@@H]2C=C[C@H](NC(=O)C3CCOCC3)[C@@H](CO)O2)c1,1,-1,27[16.7 µM],0,.,.,.
O=C(CSc1nccn1-c1ccc(F)cc1)NCc1ccc(F)cc1,.,2,-23,-1,50*,-8,-12%
